Experimental data published in PubChem BioAssay AID1508615 (Milbrandt Lab, Department of Genetics, Washington …, 2020).
The campaign covered roughly 1,600 compounds. About 20 (1%) were called active.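 The calls were made as follows: active = ratio of uncleaved NAD to its breakdown product ADP-ribose above 4, meaning the enzyme was inhibited; inactive = the rest.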 Only a selection was taken, and actives are over-represented in it overall.

These molecules were tested against NAD(+) hydrolase SARM1 (Homo sapiens) (UniProt Q6SZW1) (assay: SARM1 TIR NADase inhibitors by HPLC, primary screen, cell lysate, HPLC readout (AID 1508615;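 also: substrate NAD at 5 µM with 60 min at 37 °C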)). Settings: HEK293T SAM-TIR lysate, at 5 µM, stronger effect = higher value.
NAD(+) hydrolase SARM1 (Homo sapiens), sequence (Q6SZW1 whole entry, looked up): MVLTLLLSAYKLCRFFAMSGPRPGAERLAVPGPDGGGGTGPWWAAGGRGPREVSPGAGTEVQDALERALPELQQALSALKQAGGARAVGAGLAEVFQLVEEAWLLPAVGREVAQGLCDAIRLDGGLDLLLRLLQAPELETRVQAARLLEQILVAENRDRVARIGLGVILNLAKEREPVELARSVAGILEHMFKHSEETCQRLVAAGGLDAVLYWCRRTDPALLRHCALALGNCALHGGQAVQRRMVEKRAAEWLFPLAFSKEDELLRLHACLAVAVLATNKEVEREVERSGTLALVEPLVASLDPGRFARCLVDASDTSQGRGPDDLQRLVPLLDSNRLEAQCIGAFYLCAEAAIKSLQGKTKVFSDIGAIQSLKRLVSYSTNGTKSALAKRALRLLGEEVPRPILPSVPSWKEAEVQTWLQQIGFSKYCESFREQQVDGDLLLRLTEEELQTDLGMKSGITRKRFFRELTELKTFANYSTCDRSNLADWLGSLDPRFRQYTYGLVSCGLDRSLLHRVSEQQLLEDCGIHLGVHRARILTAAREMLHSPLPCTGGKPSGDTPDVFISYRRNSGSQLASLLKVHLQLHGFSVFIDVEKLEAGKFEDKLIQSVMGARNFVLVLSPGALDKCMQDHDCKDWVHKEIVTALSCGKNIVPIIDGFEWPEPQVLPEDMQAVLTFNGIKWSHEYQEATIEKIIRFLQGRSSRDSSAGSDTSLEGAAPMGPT

SMILES	NAD/ADPR ratio
COC12C(COC(N)=O)C3=C(C(=O)C(C)=C(N)C3=O)N1CC1C2N1C (stereo not given)	3 (inactive)
CC1=C(O)C(=O)C=C2C1=CC=C1[C@@]2(C)CC[C@@]2(C)[C@@H]3C[C@](C)(C(=O)O)CC[C@]3(C)CC[C@]12C	12.8 (active)
COc1cc(C=C2C(=O)NC(=O)NC2=O)ccc1O	3 (inactive)
O=C1NC(=O)C(=Cc2ccc3ccccc3c2)C(=O)N1	3 (inactive)
CCN(CC)c1ccc(C=C2C(=O)NC(=S)NC2=O)cc1	5.3 (active)
CC1=CC(O)C(O)C2(C)C1CC1OC(=O)C(O)C3C(C)C(O)C4(O)OCC13C42 (stereo not given)	3 (inactive)
NC(=O)c1ccc(C(=O)Nc2ccc([As](=O)(O)O)cc2)cc1	3 (inactive)
O=C1CCC2(O)[C@@H]3Cc4ccc(O)c5c4[C@]2(CCN3Cc2ccoc2)C1O5 (stereo not given in full)	3 (inactive)
COC(=O)c1nc(-c2ccc3c(n2)C(=O)C(N)=C(OC)C3=O)c(N)c(-c2ccc(OC)c(OC)c2O)c1C	3 (inactive)
N#CC12CNCC1CN=N2 (stereo not given)	3 (inactive)
